The nature of experiment [1]: Quantitative High-Throughput drug screen in 47 multiple myeloma cell lines against the NCATS MIPE library collection: PE2_PLB cell viability assay (AID 1919869). Note: nearly all actives have a fitted effect of over 35% in size. An outline of the steps: (§1)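 500 cells/well; MIPE 4.0 drugs pin-transferred; 48 h, 37C, 5% CO2. CellTiter-Glo, 5 min RT, luminescence. Controls: DMSO 100%, media 0%.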
A short description of experiment [2]: Quantitative High-Throughput drug screen in 47 multiple myeloma cell lines against the NCATS MIPE library collection: PCM6_Riken cell viability assay (AID 1919870). Note: nearly all actives have a fitted effect of over 30% in size. Summed up: as §1
Experiment [3] is described as follows: qHTS for identification of novel therapeutic agents for treatment of microphthalmiaassociated transcription factor (MiT) renal cell carcinoma (RCC) (AID 1963991; calls by dose curve). The following applies: CellTiter-Glo, 48 h; for z-score: stronger effect = lower value; for Potency: active = Z-AUC below -0.8 in all three lines. An outline of the steps:
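Curves over 11 concentrations were fitted to CellTiter-Glo luminescence, scaled between empty wells (0%) and DMSO (100%) viability. Cells were UOK109, UOK124 and UOK145 TFE3-fusion RCC lines at 500/well, exposed 48 hours at 37 C.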

Experiment [4] is described as follows: Quantitative High-Throughput drug screen in 47 multiple myeloma cell lines against the NCATS MIPE library collection: KMS11_JCRBsus cell viability assay (AID 1919873). Note: nearly all actives have a fitted effect of over 50% in size. An outline of the steps: as §1
A short description of experiment [5]: qHTS drug screen for cell cycle checkpoint inhibitors in PARPi-resistant BRCA-mutant ovarian cancer cell lines. (AID 1963452; calls by dose curve). The settings on record: PEO1/OlaR viability, CellTiter-Glo luminescence, 96 h; for Z-AUC: stronger effect = lower value. Summed up:
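PEO1, PEO4 and PEO1/OlaR ovarian cancer cells, 600 per well, exposed 96 h at 37C to a dilution series. Viability read by CellTiter-Glo luminescence, normalized to DMSO and empty wells; activity summarized as Z-AUC.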

The nature of experiment [6]: Quantitative High-Throughput drug screen in 47 multiple myeloma cell lines against the NCATS MIPE library collection: RPMI8226_ATCC cell viability assay (AID 1919871). Note: nearly all actives have a fitted effect of over 30% in size. An outline of the steps: as §1
The nature of experiment [7]: Quantitative High-Throughput drug screen in 47 multiple myeloma cell lines against the NCATS MIPE library collection: KMS28BM_JCRB cell viability assay (AID 1919874). Note: nearly all actives have a fitted effect of over 35% in size. An outline of the steps:
as §1

A short description of experiment [8]: Quantitative High-Throughput drug screen in 47 multiple myeloma cell lines against the NCATS MIPE library collection: OPM2_DSMZ cell viability assay (AID 1919872). Note: nearly all actives have a fitted effect of over 30% in size. Summed up:
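CellTiter-Glo ATP luminescence gave viability after 48 h compound treatment at 37C of 500 multiple myeloma cells per well. Normalisation used DMSO-only wells as 100% and media-only wells as 0% viability; primary qHTS of approved and investigational drugs.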

Where [9] appears, read: TFE3-RCC UOK109 viability, measured here: UOK109 Z-AUC.
Where [10] appears, read: TFE3-RCC viability, measured here: UOK124 Z-AUC.
Setting [11] is: TFE3-RCC viability, measured here: UOK145 Z-AUC.
Setting [12] is: measured here: PEO1 parental Z-AUC.

Several values for one entry are separate records, joined by “and”; a condition that tells them apart may be missing. Equal entries are not always repeated. Inconclusive results are not listed. Activity calls are given as the source filed them. Unless noted, calls come from the whole dose curve; as a rule, active = well fitted cell-killing curve with a large enough effect; inconclusive = small, poorly fitted or top-dose-only effect, or effect the other way; inactive = no such curve, though single readings can be large or run the other way.
Potency is the fitted concentration of half-maximal effect.

With `O=C1CCC[C@@H]2[C@H]3CCC[N+]4([O-])CCC[C@@H](CN12)[C@@H]34` (stereo partly drawn), the Potency entry in experiment [1] and in experiment [2] was “inactive” in each case. Moreover, the z-score in experiment [3] (setting [9]) came out at 0.308; in experiment [3] (setting [10]), 0.251; in experiment [3] (setting [11]) it was 0.512.
For the compound `Cc1c(NC(=O)OC[C@@H]2COCCN2)cn2ncnc(Nc3ccc4c(cnn4Cc4cccc(F)c4)c3)c12`, the Potency is 5.26 µM (active) in experiment [1] and 26.4 µM (active) in experiment [4]. For the same compound, the Z-AUC was -1.36 (inactive) and 1.21 (inactive) in experiment [5]; -0.48 and 1.05 in experiment [5] (setting [12]); -1.04 and 1.11 in experiment [5] (measured here: PEO4 Z-AUC).
As for `Cc1cnc(-c2cnc(NCCNc3ccc(C#N)cn3)nc2-c2ccc(Cl)cc2Cl)[nH]1`, the Potency in experiment [1] was 23.5 µM (active); in experiment [2] it was 13.2 µM (active). Moreover, the figures for the Z-AUC in experiment [5], in experiment [5] (setting [12]) and in experiment [5] (measured here: PEO4 Z-AUC) were 1.35 (inactive), 0.904 and 0.844, respectively.
`Cn1cc(-c2ccncc2)c(-c2ccc(OCc3ccc4ccccc4n3)cc2)n1`: the Potency was 5.9 µM (active) in experiment [1], 6.62 µM (active) in experiment [6] and 8.33 µM (active) in experiment [4]. The Z-AUC in experiment [5] is 0.205 (inactive); in experiment [5] (setting [12]) it was -0.209; in experiment [5] (measured here: PEO4 Z-AUC), 0.0189.
With `CC(O)C1C(=O)N2C(C(=O)O)=C(SC3CNC(C(=O)N(C)C)C3)C(C)C12` (stereo not drawn), the Potency result in experiment [1], in experiment [2], in experiment [4] and in experiment [7] was “inactive” in each case. Further, the z-score in experiment [3] (setting [9]) is 0.648; in experiment [3] (setting [10]) it was 0.116; in experiment [3] (setting [11]), 0.637.
As for `COc1c(OCCCN2CCOCC2)ccc2c3n(c(=NC(=O)c4cnc(N)nc4)nc12)CCN3`, the Potency in experiment [1] is 0.457 µM (active); in experiment [6], 0.129 µM (active); in experiment [8], 2.04 µM (active); in experiment [4] it was 0.0323 µM (active); in experiment [7], 0.115 µM (active); in experiment [3] (TFE3-RCC UOK109 viability), 0.0407 µM (active). Also, the Z-AUC was -1.27 (inactive) in experiment [5], -1.04 in experiment [5] (setting [12]) and -0.708 in experiment [5] (measured here: PEO4 Z-AUC). The figures for the z-score in experiment [3] (setting [9]), in experiment [3] (setting [10]) and in experiment [3] (setting [11]) were -1.18, -2.73 and -1.79, respectively.
In the case of `COc1cc(OC2CCN(C)CC2)ccc1Nc1ncc2c(n1)n(C1CCCC1)c(=O)n2C`, the Potency is 9.35 µM (active) in experiment [1], 10.5 µM (active) in experiment [2], 16.6 µM (active) in experiment [4] and 16.6 µM (active) in experiment [7]. In addition, the results for the Z-AUC in experiment [5], in experiment [5] (setting [12]) and in experiment [5] (measured here: PEO4 Z-AUC) were 0.704 (inactive), 0.287 and 0.275, respectively.
As to `Cc1nc2ccc(CN(C)c3ccc(C(=O)N[C@@H](CCC(=O)O)C(=O)O)s3)cc2c(=O)[nH]1`, the Potency result in experiment [1], in experiment [6] and in experiment [7] was “inactive” in each case. Also, in experiment [4], the Potency was 0.0093 µM (active). Moreover, the Z-AUC in experiment [5] was -1.54 (inactive); in experiment [5] (setting [12]) it was -1.34; in experiment [5] (measured here: PEO4 Z-AUC), -0.15.
As to `Nc1nc(NCCNc2ncc(-n3ccnc3)c(-c3ccc(Cl)cc3Cl)n2)ccc1[N+](=O)[O-]`, the results for the Potency in experiment [1] and in experiment [2] were 3.72 µM (active) and 2.35 µM (active), respectively. Further, the Z-AUC is 0.218 (inactive) in experiment [5], 0.907 in experiment [5] (setting [12]) and 0.221 in experiment [5] (measured here: PEO4 Z-AUC).
For `NC(=O)c1cccc2cn(-c3ccc([C@@H]4CCCNC4)cc3)nc12`, the Potency result in experiment [2], in experiment [6], in experiment [8] and in experiment [4] was “inactive” throughout. Also, the Z-AUC in experiment [5] is 0.523 (inactive); in experiment [5] (setting [12]), -0.0942; in experiment [5] (measured here: PEO4 Z-AUC), 0.435.
Take `Nc1nc(-c2nn(Cc3ccccc3F)c3ncccc23)nc(N)c1N1CCOCC1`: the Potency result in experiment [8] and in experiment [7] was “inactive” each time. Also, the figures for the Z-AUC in experiment [5], in experiment [5] (setting [12]) and in experiment [5] (measured here: PEO4 Z-AUC) were -0.481 (inactive), -0.352 and -0.594, respectively.
Regarding `CN1CCC(CNc2ccc3ncc(-c4cccc(OC(F)(F)F)c4)n3n2)CC1`, the Potency in experiment [2] was 5.9 µM (active); in experiment [6], 20.9 µM (active); in experiment [8] it was 23.5 µM (active); in experiment [4], 6.62 µM (active). The values for the Z-AUC in experiment [5], in experiment [5] (setting [12]) and in experiment [5] (measured here: PEO4 Z-AUC) were -0.465 (inactive), -0.0601 and -0.00259, respectively.
On to `O=C(O)C1(Cc2cccc(Nc3nccs3)n2)CCC(Oc2cccc(Cl)c2F)CC1` (stereo not drawn), for which the Potency was 0.418 µM (active) in experiment [2] and 0.296 µM (active) in experiment [4]. The Potency result in experiment [6] was “inactive”. For the same compound, the Z-AUC in experiment [5] is -0.463 (inactive); in experiment [5] (setting [12]), -1.23; in experiment [5] (measured here: PEO4 Z-AUC) it was -1.84.
For `CN[C@H]1CCc2cc(OC)c(OC)c(OC)c2-c2ccc(OC)c(=O)cc21`, the Potency in experiment [6] is 0.0083 µM (active); in experiment [4] it was 0.0013 µM (active); in experiment [5] it was 0.174 µM (active); in experiment [3] (TFE3-RCC UOK109 viability), 0.00372 µM (active). The results for the Z-AUC in experiment [5] (setting [12]) and in experiment [5] (measured here: PEO4 Z-AUC) were -1.41 and -1.47, respectively. In addition, the values for the z-score in experiment [3] (setting [9]), in experiment [3] (setting [10]) and in experiment [3] (setting [11]) were -2.54, -2.9 and -0.848, respectively.
